Values joined by “and” are separate entries in the source; they are usually repeats but may differ in a detail not shown here. Equal values may be shown once. Compounds without any hit were thinned out: in the full panel of roughly 83,000, 20% have a hit.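 Interpretation: 100, growth as untreated; towards 0, rising growth inhibition; 0, no net growth; 0 to -100, cell death. Compounds scoring below 10 were considered active.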 Active and inactive are the calls of the source.
These molecules were tested on CAKI-1 renal (assay: NCI-60 one-dose screen, 48 h (100 = growth as untreated, 0 = no growth, -100 = all killed)). Conditions: 10 µM.
Experimental: Growth inhibition of the CAKI-1 human tumor cell line is measured as a screen for anti-cancer activity. Cells are grown in 96 well plates and exposed to the test compound for 48 hours. Compounds are tested at a single concentration, which is 10^-5 M for most compounds. The reported endpoint is percent growth (GI% or GIPRCNT), where numbers from 0 - 100% represent growth inhibition, and numbers from -100% - 0 represent cell death. For example, a value of 40 represents 60% growth inhibition. A value of 0 means no net growth occurred over the course of the experiment. A value of -40 indicates 40% of cells at the beginning of the experiment died by the end of the experiment. A value of -100 means all cells are dead at the end of the experiment.
NCI-60 Human Tumor Cell Lines Screen was performed using the standard one-dose NCI protocol, which is described in more detail at https://dtp.cancer.gov/discovery_development/nci-60/default.htm.
Compounds with GIPRCNT values below 10 were considered active. Activity score was based on GIPRCNT using the following formula: […]
Score is 0 for GIPRCNT values of 100 or above, 50 for GIPRCNT values of 0, and 100 for GIPRCNT values of -100.

| SMILES | growth |
| --- | --- |
| S=c1nc[nH]c2nc[nH]c12 | 7.07% (active) |

Same assay, conditions: 10 µM unless noted

| SMILES | growth |
| --- | --- |
| O=C(NC(=O)c1ccc(F)c(Cl)c1)NC1CC1 | 104% (inactive) and 87.1% (inactive) |
| Cc1cc2nc3ccc(=[N+](C)C)cc-3sc2cc1N | 12% (inactive) and 27.6% (inactive) |
| COC(=O)c1cc(C(=O)OC)cc([N+](=O)[O-])c1 | 109% (inactive) |
| CNc1ccc(O)cc1 | 105% (inactive) and 104% (inactive) |
| Nc1ccc2ccc(NS(=O)(=O)N3CCCCC3)cc2c1 | 43.4% (inactive) |
| CCOC(=O)c1csc(N)n1 | 66.6% (inactive) |
| CC(C)(C)C1=CC(=O)C(C(C)(C)C)=CC1=O | 90.7% (inactive) |
| CC(=O)/C(N=Nc1ccc(S(=O)(=O)c2ccc(N=N/C(C(C)=O)=C(/C)O)cc2)cc1)=C(\C)O | 100% (inactive) |
| Cc1cc(-c2ccc(N=Nc3c(C)nn(-c4ccc(S(=O)(=O)O)cc4)c3O)c(C)c2)ccc1N=Nc1ccc(O)c(C(=O)O)c1 | 100% (inactive) |
| O=[N+]([O-])c1ccc(N/N=C/C2CCCCCC2)c([N+](=O)[O-])c1 | 74.2% (inactive) |
| Cc1ccc2cccc([N+](=O)[O-])c2n1 | 96.5% (inactive) and 95.6% (inactive) |
| COc1ccc(/C=C/C(=O)O)cc1OC | 101% (inactive) |
| O=C1c2ccccc2CN1c1ccccc1 | 102% (inactive) |
| COc1ccc(-n2[nH]c3c(cnc4ccccc43)c2=O)cc1 | 68.3% (inactive) and 95.9% (inactive) |
| COc1ccc(CCn2cnn3c(=O)c4ccccc4nc3c2=O)cc1OC | 111% (inactive) and 97.8% (inactive) |
| Cc1cc(O)c(C(C)C)cc1N=O | 104% (inactive) and 107% (inactive) |
| COC(=O)C(Cc1cn(C(C)=O)c2ccccc12)P(=O)(OC)OC (stereo not given) | 102% (inactive) |
| O=C1C=CC[C@H](/C=C/c2ccccc2)O1 | 11.4% (inactive) and 2.9% (active) |
| CC1CCC(=O)N1c1ccc(N)cc1 (stereo not given) | 102% (inactive) |

| SMILES | growth |
| --- | --- |
| O=COCCCc1ccccc1 | 106% (inactive) |
| CCNC1=CC(=O)c2ncccc2C1=O | 55.8% (inactive) |
| CCCCC/C(C)=N\NC(N)=S | 95.2% (inactive) |
| C(=N\OCCc1ccccc1)/c1ccccn1 | 105% (inactive) and 100% (inactive) |
| O=c1[nH]nnc2cc(Cl)ccc12 | 92.2% (inactive) and 95.8% (inactive) |
| OCCS | 105% (inactive) |
| CCOC(=O)c1ccncc1 | 104% (inactive) |
| C/C(CC(C)C)=N/NC(N)=S | 104% (inactive) |
| c1ccc2c[n+](Cc3ccc4ccccc4n3)ccc2c1 | 102% (inactive) |
| CC(=O)Oc1cc(C(C)C)c(OCCN(C)C)cc1C | 91.9% (inactive) and 95.3% (inactive) |
| Cc1onc(-c2c(F)cccc2Cl)c1-c1ncc(-c2ccc(Cl)cc2)o1 | 14% (inactive) and 32% (inactive) |
| OC(CC(c1ccccc1)c1cccc2ccccc12)(c1ccccc1)c1ccccc1 (stereo not given) | 64.6% (inactive) and 57% (inactive) |
| O=c1[nH]c(=O)c2[nH]c(=O)[nH]c2[nH]1 | 101% (inactive) |
| Nc1ccccc1SC1CC(=O)N(c2ccc(I)cc2)C1=O (stereo not given) | 81.7% (inactive) |
| S=c1nn[nH]n1C1CCCCC1 | 108% (inactive) |
| CS(=O)(=O)c1nsc(N)n1 | 103% (inactive) |
| O=S(=O)(O)c1ccc2cc(O)ccc2c1 | 99.5% (inactive) |
| O=C(OCc1ccccc1)c1ccccc1 | 99.7% (inactive) and 90.2% (inactive) |
| CN(C=O)c1ccccc1 | 88.2% (inactive) |

Same assay, conditions: 50 µM

| SMILES | growth |
| --- | --- |
| S=c1nc[nH]c2nc[nH]c12 | 21% (inactive) |

Reference: PubChem BioAssay (NCI)
